Some test systems named below: NCI-H23 lung; NCI-H226 lung; NCI-H322M lung; HOP-62 NSCLC; NCI-H460 lung; HOP-92 NSCLC; NCI-H522 lung; 786-0 renal; COLO 205 colon; DU-145 prostate; K-562 leukemia; MALME-3M melanoma; MDA-MB-231 breast; RXF 393 renal; SF-268 CNS; SF-295 CNS; SF-539 CNS; UACC-257 melanoma; M14 melanoma; A549/ATCC NSCLC.
Assay in all cases: NCI-60 one-dose screen, 48 h (100 = growth as untreated, 0 = no growth, -100 = all killed)
Details in all cases: 10 µM unless noted

Several values for one entry are separate records, joined by “and”; a condition that tells them apart may be missing. Identical values can stand only once. The panel holds about 83,000 compounds, 20% with a hit somewhere; the sample as a whole holds those more often.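 Compound tested at a single concentration for 48 hours in 96-well plates; a percent growth value below 10 was scored as active.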 Activity calls are given as the source filed them.

Take `O=C(/C=C/c1ccc(F)cc1)Nc1ncc(Cc2ccc(F)cc2)s1`: the growth with NCI-H23 lung is 61.5% (inactive); in the test with NCI-H226 lung it was 70% (inactive); in the test on NCI-H322M lung, 41.4% (inactive); in the test with HOP-62 NSCLC, 39% (inactive); in the test on NCI-H460 lung, 17% (inactive); in the test with HOP-92 NSCLC, 71.5% (inactive). The growth in the test with NCI-H522 lung was 19.1% (inactive); in the test with 786-0 renal it was 46.7% (inactive); in the test with COLO 205 colon, 23.8% (inactive); in the test with DU-145 prostate, 33% (inactive); with K-562 leukemia, 14% (inactive); in the test with MALME-3M melanoma it was 41.5% (inactive). For the same compound, the growth with MDA-MB-231 breast was 75.7% (inactive); in the test on RXF 393 renal it was 32.1% (inactive); with SF-268 CNS, 52.3% (inactive); in the test with SF-295 CNS, 20.2% (inactive); with SF-539 CNS it was 22% (inactive); with UACC-257 melanoma, 60.3% (inactive). Further, in the test on M14 melanoma, the growth is 19.9% (inactive).

As for `COc1ccc2c(c1)c(C(=O)c1nc(-c3cn(C)c4ccccc34)no1)cn2C`, the growth was 94.6% (inactive) in the test with NCI-H23 lung; 83% (inactive) with NCI-H226 lung; 86.5% (inactive) with NCI-H322M lung; 92.5% (inactive) in the test with HOP-62 NSCLC; 101% (inactive) with NCI-H460 lung; 110% (inactive) in the test on HOP-92 NSCLC. For the same compound, the growth with NCI-H522 lung is 69.6% (inactive); with 786-0 renal, 107% (inactive); in the test with COLO 205 colon, 97.7% (inactive); with DU-145 prostate, 111% (inactive); in the test on K-562 leukemia, 72% (inactive); in the test with MALME-3M melanoma, 83.4% (inactive). The growth was 104% (inactive) in the test with MDA-MB-231 breast; 100% (inactive) with RXF 393 renal; 103% (inactive) in the test on SF-268 CNS; 90% (inactive) with SF-295 CNS; 97.2% (inactive) with SF-539 CNS; 89% (inactive) with UACC-257 melanoma. Moreover, in the test on M14 melanoma, the growth was 104% (inactive).

Regarding `O=C(Cn1cc(CN2CCN(c3ccnc4cc(Cl)ccc34)CC2)nn1)Nc1cccc([N+](=O)[O-])c1`, the growth in the test with NCI-H23 lung is 99.1% (inactive); with NCI-H226 lung, 86.3% (inactive); in the test on NCI-H322M lung, 91.9% (inactive); in the test with HOP-62 NSCLC, 71.9% (inactive); in the test with NCI-H460 lung, 98% (inactive); with HOP-92 NSCLC it was 71.4% (inactive). Besides, the growth in the test with NCI-H522 lung is 71.7% (inactive); with 786-0 renal it was 88% (inactive); in the test on COLO 205 colon, 101% (inactive); with DU-145 prostate, 100% (inactive); with K-562 leukemia, 68.8% (inactive); in the test on MALME-3M melanoma, 102% (inactive). Besides, the growth in the test with MDA-MB-231 breast is 64.8% (inactive); in the test on RXF 393 renal, 77.2% (inactive); in the test with SF-268 CNS, 84.6% (inactive); in the test on SF-295 CNS, 100% (inactive); in the test on SF-539 CNS it was 88.7% (inactive); in the test on UACC-257 melanoma it was 98.3% (inactive). The growth in the test on M14 melanoma is 103% (inactive).

Consider `CC(C)(C)CC(N)=O`, for which the growth was 100% (inactive) in the test with NCI-H23 lung; 95.6% (inactive) in the test on NCI-H226 lung; 108% (inactive) with NCI-H322M lung; 89.4% (inactive) in the test with HOP-62 NSCLC; 103% (inactive) in the test with NCI-H460 lung; 104% (inactive) in the test on HOP-92 NSCLC. Further, the growth was 111% (inactive) with NCI-H522 lung; 101% (inactive) in the test on 786-0 renal; 109% (inactive) with COLO 205 colon; 111% (inactive) in the test on DU-145 prostate; 116% (inactive) with K-562 leukemia; 102% (inactive) in the test on MALME-3M melanoma. The growth with RXF 393 renal is 103% (inactive); in the test with SF-268 CNS, 105% (inactive); in the test on SF-295 CNS, 92.5% (inactive); with SF-539 CNS, 95.3% (inactive); in the test with UACC-257 melanoma, 95% (inactive).

Consider `Cc1[nH]c(C(=O)Nc2nc3ccc(NC(=O)CCN)cc3s2)c(Cl)c1Cl`, for which the growth in the test with NCI-H23 lung is 37.4% (inactive); with NCI-H226 lung, 86.7% (inactive); in the test on NCI-H322M lung, 94% (inactive); in the test with HOP-62 NSCLC, 74.6% (inactive); in the test on NCI-H460 lung, 42.6% (inactive); in the test with HOP-92 NSCLC, 73.9% (inactive). Also, the growth in the test on NCI-H522 lung is 85.5% (inactive); with 786-0 renal, 92.1% (inactive); in the test on COLO 205 colon, 104% (inactive); with DU-145 prostate it was 48.4% (inactive); in the test with K-562 leukemia, 6.04% (active); with MALME-3M melanoma it was 53.8% (inactive). In addition, the growth was 51% (inactive) with MDA-MB-231 breast; 81.9% (inactive) with RXF 393 renal; 56.2% (inactive) in the test on SF-268 CNS; 95.7% (inactive) in the test with SF-295 CNS; 52.1% (inactive) with SF-539 CNS; 96.8% (inactive) in the test with UACC-257 melanoma. Besides, the growth in the test with M14 melanoma was 44.1% (inactive).

With `COc1ccc(/C=N/NC(=O)CN2CCN(c3cc4c(cc3F)c(=O)c(C(=O)O)cn4C3CC3)CC2)cc1O`, the growth is 103% (inactive) with NCI-H23 lung; 112% (inactive) in the test with NCI-H226 lung; 102% (inactive) in the test with NCI-H322M lung; 98.9% (inactive) with HOP-62 NSCLC; 105% (inactive) with NCI-H460 lung; 91.8% (inactive) with HOP-92 NSCLC. For the same compound, the growth with NCI-H522 lung was 80.8% (inactive); in the test on 786-0 renal it was 101% (inactive); in the test on COLO 205 colon it was 112% (inactive); in the test with DU-145 prostate, 102% (inactive); in the test with K-562 leukemia, 86.2% (inactive); in the test on MALME-3M melanoma it was 109% (inactive). For the same compound, the growth in the test on MDA-MB-231 breast is 92.8% (inactive); in the test with RXF 393 renal, 103% (inactive); in the test on SF-268 CNS it was 87.7% (inactive); with SF-295 CNS, 104% (inactive); in the test with SF-539 CNS, 101% (inactive); in the test on UACC-257 melanoma it was 89.5% (inactive). Moreover, the growth in the test on M14 melanoma was 101% (inactive).

With `CCOc1ccc(N2C(N)=NC(N)=NC2(C)C)cc1`, the growth in the test with NCI-H23 lung is 47.6% (inactive) and 83.8% (inactive); in the test with NCI-H322M lung, 45.2% (inactive) and 99.4% (inactive); in the test on HOP-62 NSCLC, 26.6% (inactive) and 84.5% (inactive); with NCI-H460 lung, 13.7% (inactive) and 104% (inactive); in the test on HOP-92 NSCLC, 10.3% (inactive) and 72.5% (inactive); with NCI-H522 lung it was -7.67% (active) and 90.1% (inactive). The growth was 19.5% (inactive) and 44.8% (inactive) with A549/ATCC NSCLC; 56.5% (inactive) and 84.2% (inactive) in the test on 786-0 renal; -32.6% (active) and 83% (inactive) with COLO 205 colon; 15.3% (inactive) and 104% (inactive) with DU-145 prostate; 10% (inactive) and 72.3% (inactive) in the test on K-562 leukemia; 25.3% (inactive) and 91.9% (inactive) with MALME-3M melanoma. Besides, the growth in the test on MDA-MB-231 breast is 49.5% (inactive) and 102% (inactive); with RXF 393 renal, -4.94% (active) and 98.1% (inactive); in the test on SF-268 CNS, 42.1% (inactive) and 97.5% (inactive); with SF-295 CNS, -31.9% (active) and 95.8% (inactive); in the test on SF-539 CNS, -29.1% (active) and 92.4% (inactive); in the test on UACC-257 melanoma, 19.3% (inactive) and 72.1% (inactive).

Turning to `N=c1ccccn1CCO`, the growth with NCI-H23 lung was 101% (inactive); with NCI-H226 lung, 107% (inactive); in the test with NCI-H322M lung, 96.7% (inactive); with HOP-62 NSCLC, 110% (inactive); in the test on NCI-H460 lung it was 114% (inactive); with HOP-92 NSCLC it was 96.5% (inactive). Also, the growth was 114% (inactive) in the test with NCI-H522 lung; 102% (inactive) in the test on 786-0 renal; 110% (inactive) with COLO 205 colon; 125% (inactive) with DU-145 prostate; 108% (inactive) with K-562 leukemia; 111% (inactive) with MALME-3M melanoma. For the same compound, the growth is 95% (inactive) in the test on MDA-MB-231 breast; 114% (inactive) in the test with RXF 393 renal; 110% (inactive) with SF-268 CNS; 124% (inactive) in the test with SF-295 CNS; 107% (inactive) in the test on SF-539 CNS; 105% (inactive) with UACC-257 melanoma. In addition, in the test with M14 melanoma, the growth is 102% (inactive).

For the origin of these results see PubChem BioAssay (NCI).
